A549 tox: counter-screen for Nrf2 inhibitors: cytotoxicity in A549 cells; A549 ARE-Fluc cells, CellTiter-Fluor viability, 18-24 h; Potency, µM (titrated, usually from 46 µM), for inactives: at the highest dose activity change, negative = cytotoxicity, actives largely listed as inhibitors; hit rate 0.16% among 390,000; AID 504648; also: % is scaled to controls: 0 for no effect and ±100 for the full control effect
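A549 ARE_Fluc cells in 5% FBS OPTI-MEM were exposed to compounds in concentration-response for 18-24 h at 37 deg C. Viability was read by CellTiter-Fluor fluorescence (Ex 405/Em 525) after 30 min, before the luciferase read.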
Nrf2 inh: blocks Nrf2 signaling | A549 ARE-Fluc reporter, luciferase luminescence, 18-24 h | Potency, µM (highest dose often 46 µM), without a hit: at the highest dose activity change, negative = inhibition, hits mostly inhibitors | AID 504444 | hit rate 2.1% among 360,000; also: % is scaled to controls: 0 for no effect and ±100 for the full control effect; nearly all actives have a fitted effect of over 60% in size
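Two sequential reads on A549 ARE_Fluc cells exposed to compound for 18-24 h: a CellTiter-Fluor fluorescence read for viability, then a luciferase luminescence read for Nrf2/ARE activity.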
Nrf2 ARE act: activators of Nrf2 (ARE) signaling | AREc32 ARE-luciferase reporter (MCF7-derived line), luminescence, 24 h | Potency, µM (series often up to 46.1 µM), inactives show top-dose activation, most hits filed as activators | hit rate 0.31% among 410,000; also: % of control where 0% means no effect; nearly all actives have a fitted effect of over 65% in size
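Each well held 1000 AREc32 cells, which were incubated with compound for 24 hr at 37 deg C after overnight attachment, and ARE reporter activity was quantified by firefly luciferase luminescence.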
ELG1 repair inh: inhibitors of ELG1-dependent DNA repair in HEK293T cells | HEK293T ELG1-luciferase reporter, luminescence, 16 h; DNA damage induced by 5-fluorouridine | Potency, µM (titrated, usually from 46.1 µM), without a hit: at the highest dose activity change, negative = inhibition, usual class: inhibitors | hit rate 2.3% among 330,000; also: % is scaled to controls: 0 for no effect and ±100 for the full control effect; nearly all actives have a fitted effect of over 55% in size
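Luminescence from the luciferase reporter, measured 30 min after ONE-Glo reagent at room temperature, was the read-out. Beforehand, 2,000 cells per well were exposed for 16 hr at 37 °C to 5-fluorouridine together with compound or vehicle.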
* hit, by the source's call; ? = inconclusive; nt = no result shown; [ ] = dose if it differs, or a comment. Sampled rows, rich in hits. Any-hit rate of the full collection: about 3.7%. Calls follow the shape of the dose curve; as a rule, active = well fitted curve in the direction sought with a large enough effect; inconclusive = small, poorly fitted or top-dose-only effect, or another doubt; inactive = no such curve, though single readings can be large; an effect the other way counts as inactive or inconclusive. Potency is read from the fitted curve at half-maximal effect.

SMILES	A549 tox	Nrf2 inh	Nrf2 ARE act	ELG1 repair inh
Cc1cccc(N2CCN(C(=O)C3CCN(S(=O)(=O)c4c(C)noc4C)CC3)CC2)c1C	-11%	?	0%	13µM*
Oc1ccc(C[C@H]2CNC(=S)N2CC2CCCN2C[C@H](Cc2ccc(O)cc2)N2C[C@H](Cc3ccc(O)cc3)N(CC3CCCCC3)C2=S)cc1 (stereo partly drawn)	?	13µM*	-3%	nt
Cc1ccc(NC(=O)C(C)Sc2nc3c(c(=O)[nH]2)CCCC3)cc1Cl (stereo not drawn)	5%	5%	2%	nt
CNC(=O)c1ccc(NC(=O)CC23CC4CC(CC(C4)C2)C3)cc1	3%	2%	0%	9.2µM*
CN(Cc1cccc(F)c1)C(=O)c1ccc(S(=O)(=O)N2CCCCCC2)cc1	-16%	23µM*	4%	21µM*
COc1cc(OC)c(N(C)S(=O)(=O)c2cccc(C(=O)Nc3nccs3)c2)cc1Cl	-8%	?	2%	23µM*
O=C(Nc1ccc(OC(F)F)cc1)c1ncc(Cl)c(Cl)c1Cl	6%	1%	7.1µM*	-2%
Cc1cc2c(cc1C)N(C(=O)CCl)CCN2C(=O)CCl	-5%	?	11µM*	nt
N#C/C(=C/c1ccc(N2CCCCC2)o1)c1cccc(F)c1	-17%	?	14µM*	?
Cc1nnc2c3ccccc3nc(N3CCN(c4cccc(Cl)c4)CC3)n12	-22%	?	1%	nt
Cc1c(NC(=O)c2cccs2)cccc1-c1nc2cc(Cl)ccc2o1	-2%	?	19%	nt
CN(Cc1ccccc1)C(=O)c1csc([C@@H]2O[C@H](CO)[C@H](O)[C@H](O)[C@H]2O)n1	nt	nt	0%	nt
CCNC(=S)N(CCc1ccccc1C)Cc1cc2cc(OC)c(OC)cc2[nH]c1=O	3%	-4%	-1%	9.2µM*
CCCCn1c(-c2ccc(Br)cc2F)nc2c1c(=O)[nH]c(=O)n2CC(C)C	?	21µM*	5%	?
CCCN1Cc2cccc(C(=O)N3CCN(c4cc(Cl)ccc4C)CC3)c2C1=O	2%	?	-1%	21µM*
COc1cc(C(=O)Nc2cccc(NC(=O)c3cccs3)c2)cc(OC)c1OC	-5%	-22%	-1%	8.2µM*
CC(=O)N1CCN(c2ccc(NS(=O)(=O)c3ccc4c(c3)CC(=O)N4)cc2)CC1	0%[92.2 µM]	22%[92.2 µM]	nt	nt
COC(=O)c1cnn(-c2ccc(Cl)cc2)c1/C=N/NC(N)=S	?	?	0%	13µM*
CCOC(=O)c1c(C)oc2ccc(N(C(=O)Oc3ccccc3)S(=O)(=O)c3ccccc3)cc12	-6%	10%	1%	nt
Cc1ccc(S(=O)c2ccc([N+](=O)[O-])c3nonc23)cc1 (stereo not drawn)	nt	nt	18µM*	nt
COC(=O)C1=C(CN2CCN(C)CC2)NC(=O)NC1c1cc(C)ccc1C (stereo not drawn)	-12%	19%	0%	7%
CCOC(=O)C1=CCN(S(=O)(=O)c2ccc(Br)cc2)C1c1cccc(C)c1 (stereo not drawn)	nt	nt	11%	nt
Cc1cc(-c2ccc(S(=O)(=O)Nc3ccc(Cl)cc3C)cc2)on1	-9%	21µM*	0%	nt
CC(C)(C)OC(=O)NCc1nnc(C(C(=O)OCc2ccccc2)c2ccccc2)s1 (stereo not drawn)	-4%	16%	nt	nt
CCOC(=O)CC(NS(=O)(=O)c1ccc2[nH]c(=O)sc2c1)c1ccc(C)cc1 (stereo not drawn)	-1%	11%	6%	-15%
SMILES	A549 tox	Nrf2 inh	Nrf2 ARE act	ELG1 repair inh
COc1cccc(NC(=O)CN(C)C(=O)CCNS(=O)(=O)c2ccc(C)cc2)c1	0%	-11%	-1%	-3%
CCCCn1c(N)c(N(CCOC)C(=O)CSCc2cccc(C)c2)c(=O)[nH]c1=O	1%	5%	0%	4%
O=C(Nc1ccc(Cc2ccncc2)cc1)C1CCC(N2C(=O)C3C4C=CC(C5CC45)C3C2=O)CC1 (stereo not drawn)	?	18µM*	0%	8.2µM*
CC(C)(C)C(=O)NC(=S)NNC(=O)C(c1ccccc1)c1ccccc1	-26%	21µM*	-1%	-11%
Cc1ccc(NC(=O)Cn2cnc3c(oc4ccccc43)c2=O)cc1Cl	0%	-16%	0%	nt
COc1ccc(-c2cnnc(N/N=C/c3ccc(O)cc3)n2)cc1	-9%	19%	28%	?
O=C(O)c1ccc(S(=O)(=O)N2CCCc3ccccc32)cc1	1%	0%	0%	3%
N=c1ccn(Cc2ccc(Cl)cc2Cl)cc1	?	nt	-1%	8.2µM*

Bioassay records deposited in PubChem BioAssay by National Center for Advancing Translational Sciences (NCATS).
